# Measured values published in PMC5540273 (PLoS ONE, 2017).
# Legend:
# Conditions in all cases: concentration: 1 μM, replicates: in singlicate; n = 1
# [1] = tested on: T1, ERK4
# T1 construct: gene MAPK4
# [2] = tested on: T2, ERK5
# T2 construct: gene MAPK7
# [3] = tested on: T3, ERK8
# T3 construct: gene MAPK15
# [4] = tested on: ERN1
# [5] = tested on: T4, FAK
# T4 construct: gene PTK2
# [6] = tested on: FER
# [7] = tested on: FES
# [8] = tested on: FGFR1
# [9] = tested on: FGFR2
# [10] = tested on: FGFR3
# 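Also: KINOMEscan kinase panel screen.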
Compound,%Inh [1],%Inh [2],%Inh [3],%Inh [4],%Inh [5],%Inh [6],%Inh [7],%Inh [8],%Inh [9],%Inh [10]
Fc1ccc(Nc2nccc(-c3c(-c4ccc(Cl)cc4)nn4ncccc34)n2)cc1F [GW829058],23%,0%,0%,48%,17%,9%,19%,13%,15%,9%
CS(=O)(=O)CCNCc1nc(-c2ccc3ncnc(Nc4ccc(OCc5cccc(F)c5)c(Cl)c4)c3c2)cs1.Cl [GW583340],45%,5%,0%,10%,0%,3%,0%,0%,0%,0%
Cc1cccc(-c2nc(Nc3ccc4[nH]nnc4c3)c3ccccc3n2)n1 [GW867587],0%,0%,0%,0%,0%,0%,0%,0%,0%,0%
COc1ccc(NC(=O)c2ccc(-c3cc(-c4nnc(C)o4)ccc3C)cc2)cc1 [GW595885],0%,0%,0%,0%,0%,6%,0%,0%,0%,16%
Clc1cc(Nc2ncnc3cc[nH]c23)ccc1OCc1ccccn1,27%,13%,6%,47%,8%,1%,22%,5%,8%,17%
Clc1cccc(-c2nc(Nc3ccncc3)c3ccccc3n2)c1 [GW873004],0%,0%,23%,0%,11%,16%,16%,37%,11%,0%
CC(=O)Nc1n[nH]c2ncc(-c3ccccc3)cc12 [SB-548492],0%,0%,60%,0%,0%,4%,25%,4%,0%,10%
Fc1cccc(COc2ccc(Nc3ncnc4sc(-c5ccc[nH]5)cc34)cc2Cl)c1 [GW707818],51%,6%,0%,10%,0%,12%,0%,0%,0%,6%
COC(=O)c1cccc(NC(=O)NCCNc2ccnc(Nc3ccc(F)cc3)n2)c1 [GSK1379883],4%,0%,0%,21%,0%,19%,7%,0%,43%,15%
CSc1nn2c(=O)cc(N3CCOCC3)nc2n1Cc1cccc(Cl)c1Cl [GSK2347225],21%,0%,0%,9%,0%,44%,13%,6%,17%,17%
c1ccc(-c2ccc3c(-c4ccnc(Nc5ccc6c(c5)OCCO6)n4)cnn3n2)cc1 [GW818941],0%,0%,92.7%,0%,6%,23%,0%,18%,0%,15%
Fc1cccc(COc2ccc(Nc3ncnc4cc[nH]c34)cc2Cl)c1,9%,0%,7%,35%,11%,31%,21%,14%,8%,10%
CN1c2ccc(-c3ccc(C(=O)NCCO)cc3)cc2-c2[nH]ncc2S1(=O)=O,0%,0%,12%,1%,–,11%,17%,30%,0%,0%
Nc1nc(-c2ccc3c(N)n[nH]c3c2)cc(N2CCCCC2)n1 [GSK2228768],2%,0%,0%,7%,0%,10%,0%,0%,0%,0%
Cc1ccc(C)c(NC(=O)NCCNc2ccnc(Nc3ccc(F)cc3)n2)c1 [GSK1379878],17%,98.4%,0%,0%,0%,17%,0%,0%,14%,0%
COc1ccc(-c2oc3ncnc(N)c3c2-c2ccc(OC)cc2)cc1 [SB-589132],27%,0%,0%,18%,0%,5%,0%,0%,3%,0%
CCc1nc(-c2cccc(N(C)S(=O)(=O)c3ccccc3)c2)c(-c2ccnc(Nc3ccc(N4CCN(C(C)=O)CC4)nc3)n2)s1 [GSK1645895],18%,19%,0%,28%,0%,0%,0%,0%,0%,3%

Compound,%Inh [1],%Inh [2],%Inh [3],%Inh [4],%Inh [5],%Inh [6],%Inh [7],%Inh [8],%Inh [9],%Inh [10]
CCC(CC)(CC)n1cnc2c(N)ncnc21 [SKF-97620],0%,0%,1%,26%,0%,0%,10%,17%,100%,0%
COc1cc2c(Nc3cccc(NC(=O)c4ccccc4)c3)ncnc2cc1OCCCN1CCOCC1 [GSK223810],0%,0%,0%,23%,0%,0%,0%,18%,11%,22%
Nc1nc(-c2ccccn2)c(-c2ccnc3ccccc23)s1 [GW548057],31%,4%,0%,14%,0%,8%,0%,0%,0%,16%
CN1CCC(n2cnc(-c3ccc(F)cc3)c2-c2ccnc(NC3CCNCC3)n2)CC1 [SB-229482],0%,0%,0%,2%,0%,0%,5%,4%,0%,9%
Oc1ccc2ncnc(Nc3ccc(OCc4ccccc4)cc3)c2c1 [GI262866],0%,0%,57%,19%,0%,0%,0%,0%,0%,0%
NC(=O)c1sc(-n2cnc3ccccc32)cc1OCc1ccccc1F [GSK1024306],0%,0%,26%,0%,0%,20%,0%,0%,0%,4%
Cl.c1ccc(Cn2ncc3cc(Nc4ncnc5ccccc45)ccc32)cc1 [GW273749],35%,0%,0%,34%,0%,13%,0%,0%,0%,0%
FC(F)(F)c1ccc(-c2cc(-c3c[nH]nc3-c3ccccn3)ccn2)cc1 [GW599550],0%,0%,0%,0%,0%,32%,0%,5%,0%,4%
O=C(c1ccc(-c2cc(-c3c[nH]nc3-c3ccccn3)ccn2)cc1)N1CCCC1 [GW792479],0%,23%,0%,0%,47%,0%,5%,3%,1%,3%
OCCOCCn1ccc2ncnc(Nc3ccc(Oc4cccc(Cl)c4)c(Cl)c3)c21,0%,0%,0%,0%,0%,24%,6%,27%,0%,0%
CCCc1ccc(S(=O)(=O)NC2CCN(c3ccnc(Nc4ccc(OC)cc4)n3)C2)cc1 (stereo not drawn) [GSK1379737],17%,0%,0%,0%,0%,12%,0%,0%,0%,0%
C[C@H]1CC[C@@H](C(=O)Nc2ccccc2)CN1c1cc(-c2ccc3c(N)n[nH]c3c2)nc(N)n1 [GSK2283293],29%,0%,0%,0%,0%,3%,9%,0%,5%,0%
COc1ccc(Nc2nccc(N3CCC(NC(=O)c4cccc(NC(C)=O)c4)C3)n2)cc1 (stereo not drawn) [GSK1379732],7%,0%,5%,0%,0%,12%,0%,0%,37%,19%
CS(=O)(=O)CCNCc1ccc(-c2ccc3ncnc(Nc4ccc(OCc5ccccc5)c(Cl)c4)c3c2)o1.Cl [GW574783],0%,0%,15%,0%,11%,14%,0%,0%,0%,12%
O=C(Nc1n[nH]c2nc(-c3ccco3)c(Br)cc12)c1ccc(CN2CCCC2)cc1.O=C(O)[C@H](O)[C@@H](O)C(=O)O [SB-742352],0%,0%,0%,0%,0%,4%,0%,0%,0%,1%
Cn1ccc2ncnc(Nc3ccc(Oc4cccc(Cl)c4)c(Cl)c3)c21,25%,22%,0%,48%,0%,0%,8%,1%,6%,1%
Cl.O=S(=O)(c1cccc(F)c1)c1ccc(Nc2ncnc3cc(Br)sc23)cc1Cl [GSK306886],44%,4%,0%,11%,0%,14%,13%,0%,0%,16%
